{
  "source": "PubChem BioAssay (NCI)",
  "note": "The panel holds about 83,000 compounds, 20% with a hit somewhere; the sample as a whole holds those more often.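 Compound tested at a single concentration for 48 hours in 96-well plates; a percent growth value below 10 was scored as active.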 The source made the active and inactive calls.",
  "data": [
    {"test_system": "UACC-62 melanoma", "test": "NCI-60 one-dose screen, 48 h (100 = growth as untreated, 0 = no growth, -100 = all killed)", "conditions": "10 µM unless noted", "experimental": "Growth inhibition of the UACC-62 human tumor cell line is measured as a screen for anti-cancer activity. Cells are grown in 96 well plates and exposed to the test compound for 48 hours. Compounds are tested at a single concentration, which is 10^-5 M for most compounds. The reported endpoint is percent growth (GI% or GIPRCNT), where numbers from 0 - 100% represent growth inhibition, and numbers from -100% - 0 represent cell death. For example, a value of 40 represents 60% growth inhibition. A value of 0 means no net growth occurred over the course of the experiment. A value of -40 indicates 40% of cells at the beginning of the experiment died by the end of the experiment. A value of -100 means all cells are dead at the end of the experiment.\nNCI-60 Human Tumor Cell Lines Screen was performed using the standard one-dose NCI protocol, which is described in more detail at https://dtp.cancer.gov/discovery_development/nci-60/default.htm.\nCompounds with GIPRCNT values below 10 were considered active. Activity score was based on GIPRCNT using the following formula: […]\nScore is 0 for GIPRCNT values of 100 or above, 50 for GIPRCNT values of 0, and 100 for GIPRCNT values of -100.", "values": [
      {"smiles": "CCN(CC)c1ccc(C2CC(c3cc(OC)c(OC)c(OC)c3)=NN2)cc1", "note": "(stereo not given)", "growth": "48.5% (inactive)"},
      {"smiles": "O=c1cc(Cl)[nH]c(=O)[nH]1", "growth": "86.3% (inactive)"},
      {"smiles": "O=C(Nc1cccc(-n2ccc3c(NC(=O)c4ccccc4)nccc32)c1)c1cccc(C(F)(F)F)c1", "growth": "29.6% (inactive)"},
      {"smiles": "CC1(C)N=C(N)N=C(N)N1c1cccc(CCCCc2ccccc2)c1", "growth": "-9.07% (active)"},
      {"smiles": "CCC1S/C(=N\\N=C(/C)c2cc3ccccc3o2)N(c2ccccc2)C1=O", "note": "(stereo not given)", "growth": "79.5% (inactive)"},
      {"smiles": "O=C1COc2ccccc2C(=O)N1CCCCNc1ccccc1", "growth": "95% (inactive)"},
      {"smiles": "CCOC(=O)c1noc2c1CCc1c-2cn(Cc2ccc(OC)cc2)c1-c1cc(OC)c(OC)c(OC)c1", "growth": "22.4% (inactive)"},
      {"smiles": "COc1ccc(C(=O)Cn2cnc3c(Nc4cc(C(=O)Nc5ccc(N6CCN(CCO)CC6)cc5)ccc4C)ncnc32)cc1", "growth": "104% (inactive)"},
      {"smiles": "O=C(O)c1ccc(-c2nn(-c3ccc(C(=O)O)cc3)cc2/C=N/Nc2c(F)c(F)cc(F)c2F)cc1", "growth": "106% (inactive)"},
      {"smiles": "CCCCCn1ncc(-c2c(O)c(O)cc3c(O)c(-c4c(C)cc5c(-c6cnn(CCCCC)n6)c(O)c(O)cc5c4O)c(C)cc23)n1", "growth": "-11.8% (active)"},
      {"smiles": "C=CCOc1ccc(/C(Cl)=N/N=C(\\Cl)c2cc(OC)c(OC)c(OC)c2)cc1", "growth": "64.5% (inactive)"},
      {"smiles": "CN(C)C(=O)Nc1nc2cc(Cl)c(Cl)cc2[nH]1", "growth": "23.1% (inactive)"},
      {"smiles": "O=C1c2ccccc2C(=O)c2c(NCCN=Cc3c(O)ccc4ccccc34)cccc21", "growth": "85.8% (inactive)"},
      {"smiles": "O=S(=O)(O)c1ccc(F)cc1", "growth": "107% (inactive)"},
      {"smiles": "C=CC(C)(O)CCC1C(=C)CCC2C(C)(C)CCCC12C", "note": "(stereo not given)", "growth": "95.5% (inactive)"},
      {"smiles": "COc1ccc(-c2ccc(NC(=O)Nc3ccc(Cl)c(C(F)(F)F)c3)c(C)n2)cc1", "growth": "65.6% (inactive)"},
      {"smiles": "CCCCN(CCCC)c1ccc(C(=N)c2ccc(N(C)C)cc2)cc1", "growth": "-71.9% (active)"},
      {"smiles": "CCOC(=O)NNc1nncc2ccccc12", "growth": "101% (inactive)"},
      {"smiles": "CCn1c(SC)nnc1-c1cc2c([nH]c3ccccc32)c(-c2cccc(O)c2)n1", "growth": "36.7% (inactive)"},
      {"smiles": "CCc1cccc(-c2ccccc2)c1", "growth": "103% (inactive)"},
      {"smiles": "CNC(=O)NN", "growth": "104% (inactive)"},
      {"smiles": "O=C(NCCNc1nccc(-c2c(-c3cccc(O)c3)nc3sccn23)n1)c1cccc(C(F)(F)F)c1", "growth": "3.21% (active)"},
      {"smiles": "O=[N+]([O-])c1ccccc1NC1c2ccccc2Oc2ccccc21", "growth": "48.7% (inactive)"},
      {"smiles": "CC(=O)N[C@@H](CNC(=O)c1cc(NC(=O)c2cc(NC(=O)c3cc(NC(=O)c4nccn4C)cn3C)cn2C)cn1C)CC(=O)Nc1cn(C)c(C(=O)Nc2cc(C(=O)Nc3cc(C(=O)Nc4cc(C(=O)NCCCN(C)CCCNC(=O)c5cccc(C(=O)O)c5)n(C)c4)n(C)c3)n(C)c2)n1", "growth": "59.1% (inactive)"},
      {"smiles": "c1ccc(OCC[P+](c2ccccc2)(c2ccccc2)c2ccccc2)cc1", "growth": "8.25% (active)"},
      {"smiles": "CN1CCN(Cn2nc(-c3cc(Cl)cc(Cl)c3Cl)n(/N=C/c3ccc(Cl)cc3)c2=S)CC1", "growth": "90% (inactive)"},
      {"smiles": "CCOc1ccc(NC(=O)Nc2cc(C(C)C)ccc2C)cc1", "growth": "80% (inactive)"},
      {"smiles": "CNCCCOc1c(Br)cc(CCNC(=O)/C(Cc2ccc(OC)c(Br)c2)=N/O)cc1Br", "growth": "9.73% (active)"},
      {"smiles": "N#Cc1c(N)nc(Cl)c(C#N)c1C(=O)c1ccccc1", "growth": "36.3% (inactive)"},
      {"smiles": "Cc1cc(SCc2ccc(Cl)cc2Cl)nc(SCc2ccc(Cl)cc2Cl)n1", "growth": "102% (inactive)"},
      {"smiles": "CC(=O)Nc1ccc([I+]c2ccc([N+](=O)[O-])cc2)cc1", "growth": "81.1% (inactive)"},
      {"smiles": "CC(C)(CCN=C(N)Nc1ccccn1)c1ccc(C(F)(F)F)cc1", "growth": "-2.3% (active)"},
      {"smiles": "COc1cc(Cn2cc3c(c2)-c2onc(CO)c2CC3)cc(OC)c1OC", "growth": "80.3% (inactive)"},
      {"smiles": "NC(=NCCCOc1ccc(F)cc1)Nc1ccc(Cl)c(Cl)c1", "growth": "78.6% (inactive)"},
      {"smiles": "COc1ccc(-c2nnc(SCC(=O)N3CCN(c4cc5c(cc4F)c(=O)c(C(=O)O)cn5C4CC4)CC3)o2)cc1OC", "growth": "97.7% (inactive)"},
      {"smiles": "O=C1C(Cl)=C(Nc2cccc3cc4ccccc4nc23)C(=O)c2ccccc21", "growth": "70.1% (inactive)"},
      {"smiles": "COc1ccc(-c2cc(-c3nnc(SC/C(=N\\O)c4ccccc4)n3-c3ccccc3)c3ccccc3n2)cc1", "growth": "97.6% (inactive)"},
      {"smiles": "COc1ccc(-c2nn(-c3ccc(NC(=O)c4cc(Cl)cc(Cl)c4)cc3)cc2-c2ccncc2)cc1Cl", "growth": "63.5% (inactive)"},
      {"smiles": "CC(C)(C)C(=O)Nc1nc2c(s1)CCc1ccn(S(=O)(=O)c3ccccc3)c1-2", "growth": "77.2% (inactive)"},
      {"smiles": "CCCCC(=O)Nc1nc2ccc(SCCC)cc2s1", "growth": "43.3% (inactive)"}
    ]}
  ]
}
